According to PubChem BioAssay (EPA / NIEHS):
“And” between values parts separate entries of the source, which are not always exact repeats. Equal entries are not always repeated. Inconclusive results are not listed. More than one record can exist for a structure, and the calls need not agree. The source made the active and inactive calls. The calls were made as follows, unless noted: active = hit-call score of the fitted dose curve at least 0.9, where 1 is the maximum; inconclusive = response in the unintended direction; inactive = score below 0.9.

Assays:
[1] = read-out: solute carrier (SLCO1B1), SLCO1B1 (gene 10599); experiment: LTEA_HepaRG_SLCO1B1: Life Technologies and Expression Analysis (LTEA) Assay for solute carrier (SLCO1B1) using HepaRG (AID 2283530; active = hit-call score of the fitted dose curve at least 0.9, where 1 is the maximum; inactive = score below 0.9); conditions: mRNA level, 48 h; actives raise or lower the signal
How it was run: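 Differentiated human HepaRG cells were exposed for 48 h in serum-free induction medium to eight half-log concentrations, top 100 uM, in 0.5% DMSO. SLCO1B1 mRNA was measured by qRT-PCR, normalized to ACTB, GAPDH and POLR2A, and fitted bidirectionally against DMSO.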

[2] = read-out: Transforming Growth Factor (TGFA), TGFA (gene 7039); experiment: LTEA_HepaRG_TGFA: Life Technologies and Expression Analysis (LTEA) Assay for Transforming Growth Factor (TGFA) using HepaRG (AID 2283532; active = hit-call score of the fitted dose curve at least 0.9, where 1 is the maximum; inactive = score below 0.9); conditions: mRNA level, 48 h; actives raise or lower the signal
How it was run: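 Differentiated HepaRG cells exposed 48 hours in serum-free induction medium, 0.5% DMSO vehicle, 8-point half-log series from 100 uM, in duplicate. TGFA mRNA by TaqMan qRT-PCR, normalised to ACTB, GAPDH, POLR2A; bidirectional fit versus DMSO.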

[3] = read-out: Transforming Growth Factor (TGFB1), TGFB1 (gene 7040); experiment: LTEA_HepaRG_TGFB1: Life Technologies and Expression Analysis (LTEA) Assay for Transforming Growth Factor (TGFB1) Transporter using HepaRG (AID 2283533; active = hit-call score of the fitted dose curve at least 0.9, where 1 is the maximum; inactive = score below 0.9); conditions: mRNA level, 48 h; actives raise or lower the signal
How it was run: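 Differentiated HepaRG cells exposed 48 hr in serum-free induction medium to eight half-log concentrations up to 100 uM (0.5% DMSO), duplicate; TGFB1 mRNA by TaqMan qRT-PCR normalised to ACTB, GAPDH, POLR2A; bidirectional fit against DMSO.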

[4] = read-out: TIMP1, TIMP1 (gene 7076); experiment: LTEA_HepaRG_TIMP1: Life Technologies and Expression Analysis (LTEA) Assay for TIMP1 using HepaRG (AID 2283534; active = hit-call score of the fitted dose curve at least 0.9, where 1 is the maximum; inactive = score below 0.9); conditions: mRNA level, 48 h; actives raise or lower the signal
How it was run: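 Differentiated HepaRG cells exposed 48 h in serum-free induction medium, duplicates, eight half-log concentrations from 100 uM in 0.5% DMSO. TIMP1 mRNA by qRT-PCR normalized to ACTB, GAPDH, POLR2A; bidirectional fitting against DMSO.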

[5] = read-out: Tumor necrosis factor receptor 1 (TNFRSF1A), TNFRSF1A (gene 7132); experiment: LTEA_HepaRG_TNFRSF1A: Life Technologies and Expression Analysis (LTEA) Assay for Tumor necrosis factor receptor 1 (TNFRSF1A) using HepaRG (AID 2283535; active = hit-call score of the fitted dose curve at least 0.9, where 1 is the maximum; inactive = score below 0.9); conditions: mRNA level, 48 h; actives raise or lower the signal
How it was run: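 Differentiated HepaRG cells in serum-free induction medium, exposed 48 h in duplicate to 8 half-log concentrations up to 100 uM in 0.5% DMSO. TNFRSF1A mRNA by Fluidigm TaqMan qRT-PCR, normalized to ACTB, GAPDH, POLR2A; bidirectional fit.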

[6] = read-out: Thyroid Hormone Responsive (THRSP), THRSP (gene 7069); experiment: LTEA_HepaRG_THRSP: Life Technologies and Expression Analysis (LTEA) Assay for Thyroid Hormone Responsive (THRSP) using HepaRG (AID 2283536; active = hit-call score of the fitted dose curve at least 0.9, where 1 is the maximum; inactive = score below 0.9); conditions: mRNA level, 48 h; actives raise or lower the signal
How it was run: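 Differentiated HepaRG cells treated 48 h in serum-free induction medium with 8 half-log concentrations up to 100 uM (0.5% DMSO), duplicates. THRSP mRNA by TaqMan qRT-PCR normalised to ACTB, GAPDH, POLR2A; bidirectional fit versus DMSO.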

[7] = read-out: Cellular tumor antigen p53 (Homo sapiens) (UniProt P04637); experiment: LTEA_HepaRG_TP53: Life Technologies and Expression Analysis (LTEA) Assay for Tumor Protein P53 (TP53) using HepaRG (AID 2283537; active = hit-call score of the fitted dose curve at least 0.9, where 1 is the maximum; inactive = score below 0.9); conditions: mRNA level, 48 h; actives raise or lower the signal
How it was run: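 Gain or loss of TP53 mRNA signal is scored relative to 0.5% DMSO after 48 h chemical treatment of HepaRG liver cells, tested in duplicate at eight half-log concentrations up to 100 uM.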

[8] = read-out: UDP glucuronosyltransferase (UGT1A1), UGT1A1 (gene 54658); experiment: LTEA_HepaRG_UGT1A1: Life Technologies and Expression Analysis (LTEA) Assay for UDP glucuronosyltransferase (UGT1A1) using HepaRG (AID 2283538; active = hit-call score of the fitted dose curve at least 0.9, where 1 is the maximum; inactive = score below 0.9); conditions: mRNA level, 48 h; actives raise or lower the signal
How it was run: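 Human liver HepaRG cultures receive test chemical for 48 h, up to 100 uM in 0.5% DMSO, with phenobarbital induction controls. UGT1A1 mRNA is measured by qRT-PCR and normalized to ACTB, GAPDH and POLR2A.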

[9] = read-out: UDP glucuronosyltransferase (UGT1A6), UGT1A6 (gene 54578); experiment: LTEA_HepaRG_UGT1A6: Life Technologies and Expression Analysis (LTEA) Assay for UDP glucuronosyltransferase (UGT1A6) using HepaRG (AID 2283539; active = hit-call score of the fitted dose curve at least 0.9, where 1 is the maximum; inactive = score below 0.9); conditions: mRNA level, 48 h; actives raise or lower the signal
How it was run: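 Differentiated HepaRG cells, ~100,000/well, were exposed for 48 h in serum-free induction medium with 0.5% DMSO to 8-point half-log series topping at 100 uM, in duplicate. mRNA measured by Fluidigm TaqMan qRT-PCR, normalized to ACTB, GAPDH and POLR2A.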

[10] = read-out: X-box binding protein 1 (XBP1), XBP1 (gene 7494); experiment: LTEA_HepaRG_XBP1: Life Technologies and Expression Analysis (LTEA) Assay for X-box binding protein 1 (XBP1) using HepaRG (AID 2283540; active = hit-call score of the fitted dose curve at least 0.9, where 1 is the maximum; inactive = score below 0.9); conditions: mRNA level, 48 h; actives raise or lower the signal
How it was run: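 Differentiated human HepaRG cells in serum-free induction medium exposed 48 h in duplicate to eight half-log concentrations up to 100 uM in 0.5% DMSO. XBP1 mRNA measured by Fluidigm TaqMan qRT-PCR, normalized to ACTB, GAPDH, POLR2A; bidirectional fitting against DMSO.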

[11] = LTEA_HepaRG_LDH_cytotoxicity: Cytotoxicity Assessment in the Life Technologies and Expression Analysis (LTEA) Assay (AID 2283563);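 as to AC50: LDH activity released into spent culture medium as a marker of cell death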
How it was run: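 Differentiated HepaRG cells in serum-free induction medium, exposed 48 h in duplicate to 8 half-log concentrations up to 100 uM in 0.5% DMSO. Cytotoxicity from LDH measured in spent medium, fit relative to DMSO.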

[12] = ATG_XTT_Cytotoxicity: Cytotoxicity Assessment in the Attagene TRANS-FACTORIAL HepG2 Assay (AID 2283584);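 as to AC50: XTT signal for cell number as viability in transfected HepG2 cells; cells exposed to compound for 24 h before reading; active means loss of viability signal versus DMSO baseline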
How it was run: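 HepG2 cells transiently transfected with GAL4-UAS multiple reporter units, dosed 24 h; cytotoxicity read by XTT as loss of signal versus DMSO baseline.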

[13] = TOX21_p53_BLA_p2_viability: Viability Assessment in the Tox21 HCT-116 p53 Agonism Beta-lactamase Assay, Phase 2 (AID 2283591);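 also: compound exposure lasted 16 h at 37 °C; actives lower the ATP signal meaning cytotoxicity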
How it was run: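 HCT116 p53-bla cells, 4000/well, dosed after 5 h plating (217-fold dilution of DMSO stocks) and incubated 16 h at 37C. Viability taken as cellular ATP by CellTiter-Glo luminescence after 30 min RT; signal loss marks cytotoxicity.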

[14] = molecular target: Cellular tumor antigen p53 (Homo sapiens) (UniProt P04637); experiment: TOX21_p53_BLA_p2_ratio: Tox21 HCT-116 p53 Agonism Beta-lactamase Assay, Ratio, Phase 2 (AID 2283592)
Chain of Cellular tumor antigen p53 (Homo sapiens) (P04637 whole entry, looked up): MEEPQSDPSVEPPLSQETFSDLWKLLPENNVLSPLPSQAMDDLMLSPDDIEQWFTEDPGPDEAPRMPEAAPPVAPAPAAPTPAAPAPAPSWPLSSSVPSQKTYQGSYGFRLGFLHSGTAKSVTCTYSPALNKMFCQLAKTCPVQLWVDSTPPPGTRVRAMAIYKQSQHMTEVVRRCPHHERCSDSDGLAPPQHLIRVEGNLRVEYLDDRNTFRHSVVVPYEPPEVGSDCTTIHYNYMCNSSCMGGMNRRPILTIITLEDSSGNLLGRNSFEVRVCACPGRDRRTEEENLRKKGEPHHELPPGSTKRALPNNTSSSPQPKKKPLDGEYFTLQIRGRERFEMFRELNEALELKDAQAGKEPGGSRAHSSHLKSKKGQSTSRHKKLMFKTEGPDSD
How it was run: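 HCT-116 cells with p53-responsive beta-lactamase reporter, 4000 cells/well, preincubated 5 h, then compound in DMSO (217-fold dilution) for 16 h at 37C. CCF4-AM substrate 2 h at room temperature; 460/530 nm emission ratio fitted upward versus DMSO.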

[15] = TOX21_p53_BLA_p3_viability: Viability Assessment in the Tox21 HCT-116 p53 Agonism Beta-lactamase Assay, Phase 3 (AID 2283593);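 also: cells exposed to compound for 16 h before reading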
How it was run: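 HCT116 cells, 4000/well, dosed 5 h after plating by pin transfer (217-fold dilution from DMSO stock) and incubated 16 h at 37C, 5% CO2. Viability read as ATP luminescence with CellTiter-Glo after 30 min at room temperature.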

[16] = molecular target: Cellular tumor antigen p53 (Homo sapiens) (UniProt P04637); experiment: TOX21_p53_BLA_p3_ratio: Tox21 HCT-116 p53 Agonism Beta-lactamase Assay, Ratio, Phase 3 (AID 2283596)
How it was run: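 HCT116 p53-bla cells (4000/well) given compound in DMSO (217-fold dilution) after 5 h, incubated 16 h at 37C. CCF4-AM substrate 2 h at room temperature; 460/530 nm emission ratio, gain fitted against DMSO.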

[17] = TOX21_p53_BLA_p4_viability: Viability Assessment in the Tox21 HCT-116 p53 Agonism Beta-lactamase Assay, Phase 4 (AID 2283597);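 also: hits lower the luminescence signal meaning cytotoxicity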
How it was run: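 HCT-116 p53-bla cells, 4000/well, dosed after 5 h attachment and incubated 16 h at 37 °C, 5% CO2. Viability from CellTiter-Glo ATP luminescence after 30 min at room temperature, taken after the beta-lactamase read; loss of signal indicates cytotoxicity.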

[18] = TOX21_p53_BLA_p5_viability: Viability Assessment in the Tox21 HCT-116 p53 Agonism Beta-lactamase Assay, Phase 5 (AID 2283600)
How it was run: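 HCT-116 p53 beta-lactamase reporter cells, 4000/well, were exposed to compound (pin transfer, 217-fold dilution) for 16 hours at 37C. Cellular ATP was read by CellTiter-Glo luminescence after 30 min at room temperature.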

[19] = molecular target: Cellular tumor antigen p53 (Homo sapiens) (UniProt P04637); experiment: TOX21_p53_BLA_p4_ratio: Tox21 HCT-116 p53 Agonism Beta-lactamase Assay, Ratio, Phase 4 (AID 2283601)
How it was run: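 HCT-116 p53 beta-lactamase reporter cells (4000/well) preincubated 5 h, then compound (217-fold dilution of DMSO stock) for 16 h at 37C. CCF4-AM substrate added 2 h at room temperature; 460/530 nm emission ratio fitted upward versus DMSO.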

[20] = read-out: sulfotransferase 2A1 (SULT2A1), SULT2A1 (gene 6822); experiment: LTEA_HepaRG_SULT2A1: Life Technologies and Expression Analysis (LTEA) Assay for sulfotransferase 2A1 (SULT2A1) using HepaRG (AID 2283531; active = hit-call score of the fitted dose curve at least 0.9, where 1 is the maximum; inactive = score below 0.9); conditions: mRNA level, 48 h; actives raise or lower the signal
How it was run: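 HepaRG human liver cells, 48 h exposure in serum-free induction medium to 8 half-log concentrations topping at 100 µM (0.5% DMSO), duplicate wells. SULT2A1 mRNA measured by TaqMan qRT-PCR, normalized to ACTB/GAPDH/POLR2A; bidirectional fit against DMSO.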

Measured: AC50

CC(C)(C)C(O)/C(=C\c1ccc(Cl)cc1Cl)n1cncn1 (centres undefined)
active: [1] 69 µM | [4] 69.2 µM | [8] 69.2 µM | [9] 36.4 µM | [11] 72.9 µM | [12] 56.3 µM | [17] 51.8 µM
not listed: [20]
inactive: all other assays above

ClC1C(Cl)C(Cl)C(Cl)C(Cl)C1Cl (centres undefined)
active: [8] 780 nM and 3.95 µM | [17] 72.6 µM
inactive: [1] | [20] | [2] | [3] | [4] | [5] | [6] | [7] | [9] | [10] | [11] | [12] | [13] | [14] | [15] | [16] | [17] | [18] | [19]

COc1nn(CSP(=S)(OC)OC)c(=O)s1
active: [8] 15.1 µM
not listed: [12] | [20]
inactive: all other assays above

Oc1cc(Cl)ccc1Oc1ccc(Cl)cc1Cl
active: [4] 10.1 µM | [5] 10.1 µM | [6] 94.7 µM | [9] 51 µM | [11] 78.6 µM and 78.2 µM and 78 µM | [12] 66.3 µM and 51.2 µM and 39.8 µM | [13] 31.6 µM | [14] 73.1 µM | [15] 54.2 µM | [16] 78.1 µM | [17] 41.3 µM | [18] 48 µM | [19] 79 µM
inactive: [1] | [20] | [2] | [3] | [4] | [5] | [6] | [7] | [8] | [9] | [10] | [12] | [13] | [14] | [17] | [18] | [19]

CCN(CC)C(=O)SCc1ccc(Cl)cc1
not listed: [12] | [14] | [18] | [20]
inactive: all other assays above
